# Compound activity: PubChem, several laboratories
# Most compounds without a hit are left out; they make up all but 1.2% or so of the library.
# NCOA1 inh – inhibitors of human steroid receptor coactivator 1 (SRC1). Q15788. HEK293 GAL4-SRC1 luciferase reporter, luminescence. inhibition, % at 3.6 µM. 0.12% of 360,000 active;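 active means inhibition above the campaign mean plus 3 SD, with each screening campaign given its own cutoff, cut at about 60% in these data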;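 further: 0% = DMSO treated cells and 100% = gossypol at 36 µM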
# LRH-1 inv ag – suppresses constitutive activity of human LRH-1; O00482; HEK293T StAR-luciferase reporter, LRH-1 transfected, 24 h; inhibition, % at 3.6 µM; 0.13% of 360,000 active;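 active means inhibition above the mean inhibition of all tested compounds plus 3 SD, cut at about 73% in these data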;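 further: 0% = DMSO wells and 100% = reporter-only cells lacking LRH-1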
# Target sequence (O00482 whole entry, looked up): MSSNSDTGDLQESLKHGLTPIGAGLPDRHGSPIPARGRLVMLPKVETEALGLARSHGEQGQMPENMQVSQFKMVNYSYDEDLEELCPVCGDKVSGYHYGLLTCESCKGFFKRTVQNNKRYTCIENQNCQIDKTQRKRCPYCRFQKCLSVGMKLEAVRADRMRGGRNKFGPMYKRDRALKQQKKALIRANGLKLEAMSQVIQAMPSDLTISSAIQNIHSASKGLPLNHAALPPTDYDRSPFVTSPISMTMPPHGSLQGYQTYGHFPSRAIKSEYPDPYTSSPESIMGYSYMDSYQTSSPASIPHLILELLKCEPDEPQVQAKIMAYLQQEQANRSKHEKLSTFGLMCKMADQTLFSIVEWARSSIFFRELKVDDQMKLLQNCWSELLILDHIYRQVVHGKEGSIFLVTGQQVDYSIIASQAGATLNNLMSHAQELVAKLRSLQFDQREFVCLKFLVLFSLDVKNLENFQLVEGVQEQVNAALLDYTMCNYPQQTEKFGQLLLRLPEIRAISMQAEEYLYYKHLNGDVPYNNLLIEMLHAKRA
# NCOA2 inhibitor – inhibits human steroid receptor coactivator 2; Q15596; HEK293 GAL4-SRC2 luciferase reporter, luminescence; inhibition, % at 9 µM; 0.17% of 370,000 active; AID 651957;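 active means inhibition above the mean inhibition of all tested compounds plus 3 SD, set per campaign, cut at about 52% in these data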;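 further: 0% = DMSO treated cells and 100% = cells given Gossypol at 36 µM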
# SRC3 inh – inhibits human SRC3 coactivator; 0.17% of 360,000 active; AID 588352; HEK293 GAL4-SRC3 luciferase reporter, luminescence; inhibition, % at 3.6 µM; Q9Y6Q9;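 active means inhibition above a per-campaign cutoff, the mean of all compounds plus 3 SD, cut at about 60% in these data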;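 further: 0% = DMSO-treated cells and 100% = gossypol-treated cells at 36 µM; higher means less SRC3-driven luciferase light from the GAL4 reporter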
# Gli-Sufu block – Gli-Sufu pathway antagonism | Sufu-KO-LIGHT fibroblasts, Gli luciferase reporter luminescence | 0.74% of 340,000 active | inhibition, % at 5 µM;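 active means inhibition above about 55%, limit read from the data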;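 further: 0% = DMSO-treated cells and 100% = wells with medium but no cells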
# NR2F2 inh – NR2F2 (human) inhibition, primary screen | P24468 | HEK293T NGFI-A luciferase reporter, luminescence | inhibition, % at 8.6 µM | 0.7% of 370,000 active | AID 686940;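 active means inhibition above a per-plate cutoff, mean inhibition of test wells between control levels plus 3 SD, cut at about 38% in these data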;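 further: cells cotransfected with COUP-TFII expression vector driving the NGFI-A reporter; 0% = median of COUP-TF2 test wells and 100% = reporter-only cells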
# VP16 Luc counter – VP16 inhibition counter-screen for COUP-TFII. shares compounds with NR2F2 inh. HEK293 Gal4-VP16 luciferase reporter, luminescence. inhibition, % at 8.5 µM. 25% of 2,500 active; in the data active means inhibition above about 13%
# COUP-TFII conf – confirmation of human COUP-TFII (NR2F2) inhibitors; shares compounds with NR2F2 inh; 45% of 2,500 active; inhibition, % at 8.5 µM; AID 687008; HEK293 NGFI-A luciferase reporter, luminescence;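 active means mean inhibition over three repeats above a set limit taken from the earlier primary screen, cut at about 38% in these data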;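 further: 100% = cells given the luciferase reporter alone without the COUP-TF2 vector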
# An asterisk follows results filed as active; nt = no result given.
SMILES,NCOA1 inh,LRH-1 inv ag,NCOA2 inhibitor,SRC3 inh,Gli-Sufu block,NR2F2 inh,VP16 Luc counter,COUP-TFII conf
COc1cc(F)ccc1CN1CCC(C(=O)Nc2ccc(Oc3ccccc3)nc2)CC1,17.7,18.9,15.8,29.3,-7.1,39.8*,2.6,21.4
O=C(CN1C(=O)CCSc2ccccc21)Nc1ccc(Cl)cc1,nt,nt,2.1,nt,nt,20.3,nt,nt
C[C@@H]1CCCCO[C@@H](CN(C)C(=O)Nc2ccc(C(F)(F)F)cc2)[C@@H](C)CN([C@H](C)CO)C(=O)c2cc(NS(=O)(=O)c3ccc(Cl)cc3)ccc2O1,nt,nt,5.7,nt,nt,9.4,nt,nt
COC(=O)C1=C(C(=O)OC)[C@@]2([C@H](Cc3ccc(C)cc3)Nc3ccccc3)C=C[C@@H]1O2,nt,nt,nt,nt,nt,48.8*,-1.8,24.0
COc1cc2ncnc(NCc3ccccc3F)c2cc1OC,14.2,-1.0,10.6,4.2,5.4,-22.7,nt,nt
CC[n+]1ccccc1/C=C1\Sc2ccc(C)cc2N1C,39.2,51.2,2.9,39.3,nt,60.6*,8.9,58.8*
COc1ccc(OC)c(CCNC(=O)Cn2nc(C)c3c(C)n(-c4ccc(C)cc4)nc3c2=O)c1,23.1,52.3,7.2,29.9,-1.6,67.2*,4.7,73.0*
CCCCC(=O)Nc1nc(C)c(-c2csc(Nc3cc(Cl)ccc3OC)n2)s1,-10.6,-5.6,-11.8,9.5,-2.1,-1.7,nt,nt
CC(=C\c1ccccc1)/C=C1/SC(=S)N(CCCC(=O)O)C1=O,-8.6,3.2,53.0*,1.6,5.3,38.0*,72.5*,50.9*
CCOC(=O)CCCNC(=O)OC1CC2CC1[C@H]1CCCCN1[C@H]2Cc1ccccc1 (stereo partly drawn),nt,nt,8.4,nt,nt,-17.5,nt,nt
COc1cccc(CN(C)C(=O)c2cccc(S(=O)(=O)N3CCN(c4ccccc4)CC3)c2)c1OC,3.9,3.0,-1.0,32.0,23.4,52.4*,-0.7,21.4
Cc1cccc(-n2ncc3c2CCCC3NC(=O)c2ccncc2)c1C (stereo not drawn),30.9,49.3,5.4,18.4,nt,63.8*,1.6,48.7*
CC(=O)OCCCN1CCC2(CCCCC2)C1=O,nt,nt,-8.8,nt,nt,-5.7,nt,nt
c1ccc(N2CCN(c3c4c(nc5ncnn35)CCC4)CC2)cc1,-0.8,-9.3,-6.4,4.4,13.0,3.3,nt,nt
Cc1ccc(S(=O)(=O)NCc2ccc(C(=O)N3CCN(Cc4ccccc4)CC3)cc2)cc1,19.1,20.4,16.5,16.0,1.1,48.2*,-3.0,21.7
Cc1oc(-c2ccc3c(c2)OCCO3)cc1C(=O)O,18.1,14.3,74.5*,28.8,34.5,52.0*,-123.7,10.3
COc1ccccc1NC(=O)Nc1ccc(Cl)c(S(=O)(=O)Nc2ccccc2OC)c1,4.7,6.9,3.2,2.8,-0.5,-15.9,nt,nt
COC(=O)c1ccccc1NC(=O)CSc1nnnn1CC(=O)O,3.2,10.4,9.9,7.3,-10.9,-15.9,nt,nt
OC(c1ccc(F)cc1)c1nc(-c2ccncc2)cs1 (stereo not drawn),16.4,16.6,-12.6,23.2,nt,41.8*,-0.9,23.3
COc1cccc(CCN2CCC(CNS(=O)(=O)c3cc(-c4cc(C)no4)ccc3OC)CC2)c1,-8.5,6.4,13.5,26.7,41.5,37.4*,-10.9,7.8
O=C(OCC#CCSc1nnc(-c2cccc3ccccc23)o1)c1cc(F)c(F)c(F)c1,nt,nt,nt,nt,nt,-5.5,nt,nt
Cc1ccc(NC(=O)C2CCN(c3ncnc4sc(C)c(C)c34)CC2)cc1S(=O)(=O)N(C)C,24.4,-2.9,4.0,35.2,40.5,48.4*,8.5,30.5
COc1ccc2c(c1)C(CC(C)=O)N(c1ccc(-c3cccs3)cc1)C(c1ccsc1)=C2 (stereo not drawn),nt,38.1,0.7,nt,nt,46.7*,-14.4,-1.8
CCc1cccc(NC(=O)Cc2ccc(OC)c(OC)c2)c1,-1.2,28.4,8.4,24.9,21.9,39.5*,11.7,32.0
Cc1ccc(NC(=O)N2CCC(c3nc4ccc(Cl)cc4[nH]3)CC2)cc1F,nt,nt,11.1,nt,nt,7.6,nt,nt
SMILES,NCOA1 inh,LRH-1 inv ag,NCOA2 inhibitor,SRC3 inh,Gli-Sufu block,NR2F2 inh,VP16 Luc counter,COUP-TFII conf
Cc1cccc(N2CCN(S(=O)(=O)c3cc(-c4cc(C)no4)ccc3C)CC2C)c1 (stereo not drawn),29.8,13.6,26.4,30.1,15.2,33.7,nt,nt
O=C(NC1CCCC1)[C@@H]1CCCN1C(=O)[C@@H](NS(=O)(=O)c1ccc(F)cc1F)C1CCCCC1,nt,nt,-8.2,nt,nt,-7.1,nt,nt
CC1(C)Oc2ccc(C(=O)NCCCN3CCCC3)cc2NC1=O,nt,nt,-5.8,nt,nt,-13.6,nt,nt
O=C(N[C@H](C(=O)N1CCC[C@H]1C(=O)NC1CCCC1)C1CCCCC1)c1ccccc1,nt,nt,22.6,nt,nt,1.6,nt,nt
Cc1cc2c(c(=O)o1)[C@@]1(C(=O)N(C)c3ccccc31)C1=C(CCC1=O)O2,nt,nt,-30.9,nt,nt,9.0,nt,nt
COc1cccc(N2CCN(c3ncnc4c3[nH]c3ccccc34)CC2C)c1 (stereo not drawn),nt,nt,60.8*,nt,nt,75.8*,19.3*,84.0*
CCOc1cccc(/C=N\NC(=O)c2cnccn2)c1O,nt,nt,-15.8,nt,nt,-14.9,nt,nt
CC1=C(C(=O)OCc2ccc3c(c2)OCO3)C(c2ccc(Cl)cc2)NC(=O)N1 (stereo not drawn),75.4*,61.8,59.2*,65.0*,-6.5,47.8*,28.8*,37.0
Cc1cc(C)nc(/N=C(\N)Nc2ccc(OCCC(C)C)cc2)n1,21.6,26.1,11.9,40.5,26.1,58.4*,18.3*,38.0*
NC(=O)NOCc1ccc(Cl)cc1Cl,-6.7,17.9,-15.3,12.5,-1.2,4.7,nt,nt
C=CCCC(=O)N1CCC(C(=O)NCC2COc3ccccc3O2)CC1 (stereo not drawn),nt,nt,7.3,nt,nt,-6.9,nt,nt
CC(C)Cn1c(N)c(C(=O)CSc2ccccc2)c(=O)n(C)c1=O,-0.4,-15.6,8.2,13.1,9.9,-1.5,nt,nt
COc1ccc(NC(=O)C2Cc3c(-c4ccccc4Oc4ccccc4)ccnc3O2)cc1OC (stereo not drawn),16.2,9.0,24.3,13.2,nt,64.4*,-2.2,34.9
CC(C)CCN(C)[C@H]1C[C@H]2c3[nH]c4ccccc4c3CCN2C[C@H]1[C@H](C)O,nt,nt,-3.4,nt,nt,11.6,nt,nt
Cc1ccc(-n2[nH]c(=O)c3cccnc32)cc1,-0.5,-8.2,-20.9,7.5,4.3,3.4,nt,nt
O=S1(=O)CCSC[C@@H](CN2CCCC2)N1,nt,nt,2.4,nt,nt,-11.2,nt,nt
O=C(Nc1ccc2cn[nH]c2c1)c1c(Cl)cccc1Cl,-0.9,6.7,21.4,6.4,-6.3,-7.2,nt,nt
